Results taken from PubChem BioAssay (Tox21).
Results filed as inconclusive are left out. Entries that show only a call come without a potency. Values without a mark were called inactive. Calls of active or inactive are those of the source. Unless noted, calls come from the whole dose curve; as a rule, active = well fitted curve in the direction sought with a large enough effect in the repeat runs; inconclusive = weak or mixed curves; inactive = no such curve, though single readings can be large; an effect the other way counts as inactive or inconclusive.

Tests used:
[1] = qHTS assay to identify small molecule agonists of the peroxisome proliferator-activated receptor delta (PPARd) signaling pathway - cell viability counter screen (AID 743211); note: nearly all actives have a fitted effect of over 55% in size
Procedure, shortened: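 Counter screen for cytotoxicity run in parallel with the PPARd reporter screen. Beta-lactamase reporter HEK293H cells exposed to compounds 17 h; ATP-based CellTiter-Glo luminescence quantified viability.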

[2] = qHTS assay to identify small molecule antagonists of the peroxisome proliferator-activated receptor delta (PPARd) signaling pathway - cell viability counter screen (AID 743213); note: nearly all actives have a fitted effect of over 50% in size
Procedure, shortened: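 Cytotoxicity counter screen: CellTiter-Glo luminescence read 30 min after addition, in the same wells as the reporter assay. There, PPARd UAS-bla HEK293H cells (3000/well) were treated 17 h at 37 C with compound and 300 nM L165041.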

[3] = qHTS assay to identify small molecule antagonists of the farnesoid-X-receptor (FXR) signaling pathway - cell viability counter screen (AID 743221; active = well fitted cell-killing curve with a large enough effect in the repeat runs, not every such curve was filed as active; note: nearly all actives have a fitted effect of over 50% in size; note: potency is the fitted concentration of half-maximal effect)
Procedure, shortened: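 Multiplexed counter screen: viability of FXR-bla HEK 293T cells under agonist stimulation by chenodeoxycholic acid (50 uM, final) and test compound for 16 h at 37 C, measured by CellTiter-Glo luminescence in the reporter wells.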

[4] = qHTS assay to identify small molecule agonists of the endoplasmic reticulum stress response signaling pathway (AID 1159516; active = well fitted activation curve with a large enough effect in the signal ratio in the repeat runs, not every such curve was filed as active; the % refers to the signal ratio)
Procedure, shortened: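 CellSensor ESRE-bla HeLa cells, 1,500 per well, plated overnight, then exposed to compounds for 5 hr at 37 C. Beta-lactamase reporter read with LiveBLAzer B/G FRET substrate after 2 hr at room temperature, 405 nm excitation, 460 and 530 nm emission.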

[5] = qHTS assay to identify small molecule agonists of the endoplasmic reticulum stress response signaling pathway - cell viability counter screen (AID 1159517; calls by dose curve;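 note: HeLa cells carrying an ER stress response element beta-lactamase reporter; series mostly up to about 61 µM; nearly all actives have a fitted effect of over 50% in size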)
Procedure, shortened: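 ESRE-bla HeLa cells, 1,500 per well, seeded overnight then treated with compounds for 5 hr at 37 C. After the beta-lactamase read, viability in the same wells is measured by CellTiter-Glo luminescence after 30 min at room temperature.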

[6] = qHTS assay to identify small molecule antagonists of the retinoid-related orphan receptor gamma (ROR-gamma) signaling pathway - cell viability counter screen (AID 1159520); note: nearly all actives have a fitted effect of over 50% in size
Procedure, shortened: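 Tet-on ROR gamma CHO cells were given compounds for 2 hr, then doxycycline hyclate at 1 uM final, and incubated 16 hr at 37 C. Viability was measured as ATP content by CellTiter-Glo luminescence.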

[7] = biological target: Nuclear receptor ROR-gamma (Homo sapiens) (UniProt P51449); assay: qHTS assay to identify small molecule antagonists of the retinoid-related orphan receptor gamma (ROR-gamma) signaling pathway (AID 1159521; note: nearly all actives have a fitted effect of over 50% in size; note: potency is the fitted concentration of half-maximal effect)
Procedure, shortened: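 Cells were plated, rested 4 h at 37 C, exposed to compounds for 2 h, then given 1 uM final doxycycline hyclate to induce RORγ expression. After 16 h, ONE-Glo luminescence from the ROR response element reporter was measured.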

[8] = qHTS assay to identify small molecule agonists of the AP-1 signaling pathway - cell viability counter screen (AID 1159525; calls by dose curve; note: nearly all actives have a fitted effect of over 55% in size)
Procedure, shortened: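 AP-1-bla ME-180 cells in Opti-MEM with 0.5% dialyzed FBS, compound exposure 5 h at 37 C in 15-point titration. Viability read in the same wells as ATP content by CellTiter-Glo luminescence, normalised to tetra-n-octylammonium bromide and DMSO controls.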

[9] = biological target: Peroxisome proliferator-activated receptor delta (Homo sapiens) (UniProt Q03181); assay: qHTS assay to identify small molecule agonists of the peroxisome proliferator-activated receptor delta (PPARd) signaling pathway (AID 743212; calls by dose curve)
Procedure, shortened: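 GeneBLAzer UAS-bla HEK293H cells carrying a PPARδ construct were exposed to compounds at 37 °C. Beta-lactamase activity was read by FRET fluorescence after 2 h at room temperature with LiveBLAzer B/G substrate.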

[10] = biological target: Peroxisome proliferator-activated receptor delta (Homo sapiens) (UniProt Q03181); assay: qHTS assay to identify small molecule antagonists of the peroxisome proliferator-activated receptor delta (PPARd) signaling pathway (AID 743215; active = well fitted inhibition curve with a large enough effect in the signal ratio in the repeat runs, not every such curve was filed as active; the % refers to the signal ratio;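 note: cells stimulated with agonist L165041 at 300 nM final during compound exposure; series mostly up to about 62 µM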)
Procedure, shortened: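 PPARd-bla HEK293H cells (UAS-bla reporter) preincubated 5 h, then given compound plus 300 nM final L165041 agonist for 17 h at 37 C. Beta-lactamase activity read by LiveBLAzer B/G FRET substrate fluorescence after 2 h at room temperature.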

[11] = biological target: Bile acid receptor (Homo sapiens) (UniProt Q96RI1); assay: qHTS assay to identify small molecule antagonists of the farnesoid-X-receptor (FXR) signaling pathway (AID 743217; active = well fitted inhibition curve with a large enough effect in the signal ratio in the repeat runs, not every such curve was filed as active; the % refers to the signal ratio)
Procedure, shortened: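 FXR-UAS-bla HEK 293T cells (beta-lactamase reporter) given compound plus chenodeoxycholic acid (50 uM final), 16 h at 37C. LiveBLAzer B/G FRET substrate added for 2 h at room temperature; fluorescence read.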

[12] = qHTS assay to identify small molecule agonists of the farnesoid-X-receptor (FXR) signaling pathway - cell viability counter screen (AID 743218); note: nearly all actives have a fitted effect of over 45% in size
Procedure, shortened: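 FXR-UAS-bla HEK 293T cells exposed to compounds for 16 h at 37C. Cytotoxicity read in the same wells by CellTiter-Glo luminescence after 30 min at room temperature, following the beta-lactamase FRET read.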

[13] = biological target: Bile acid receptor (Homo sapiens) (UniProt Q96RI1); assay: qHTS assay to identify small molecule agonists of the farnesoid-X-receptor (FXR) signaling pathway (AID 743220; active = well fitted activation curve with a large enough effect in the signal ratio in the repeat runs, not every such curve was filed as active; the % refers to the signal ratio)
Procedure, shortened: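 Beta-lactamase reporter under UAS control in GeneBLAzer FXR HEK 293T cells (5000/well) measured with LiveBLAzer FRET substrate after 2 h at room temperature. Compound exposure lasted 16 h at 37C.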

[14] = biological target: Vitamin D3 receptor (Homo sapiens) (UniProt P11473); assay: qHTS assay to identify small molecule agonists of the vitamin D receptor (VDR) signaling pathway (AID 743222; calls by dose curve)
Procedure, shortened: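 VDR-bla cells plated 4 h at 37 C, then exposed to compounds for 16 h at 37 C. Beta-lactamase reporter activity measured by fluorescence after 2 h room-temperature loading with LiveBLAzer B/G FRET substrate.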

[15] = qHTS assay to identify small molecule agonists of the vitamin D receptor (VDR) signaling pathway - cell viability counter screen (AID 743224)
Procedure, shortened: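 VDR-bla cells, 4 h after plating, exposed to compounds for 16 h at 37C; viability then read in the same wells as CellTiter-Glo luminescence after 30 min at room temperature, following the bla FRET read.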

[16] = qHTS assay to identify small molecule antagonists of the vitamin D receptor (VDR) signaling pathway - cell viability counter screen (AID 743225); note: nearly all actives have a fitted effect of over 50% in size
Procedure, shortened: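 HEK293T VDR-bla; cpd + 1a,25-(OH)2D3 3 nM final, 16 h 37C/5% CO2; B/G FRET substrate 2 h RT; then CellTiter-Glo 30 min RT, luminescence.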

[17] = biological target: Retinoic acid receptor RXR-alpha (Homo sapiens) (UniProt P19793); assay: qHTS assay to identify small molecule agonists of the RXR signaling pathway (AID 1159527; calls by dose curve; note: nearly all actives have a fitted effect of over 35% in size)
Procedure, shortened: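 Cells plated at 2,000/well, rested 5 hr at 37 C, pin-dosed with DMSO compound solutions, incubated 16 hr, then loaded with B/G FRET substrate for 2 hr at RT before dual-emission fluorescence reading.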

[18] = qHTS assay to identify small molecule agonists of the AP-1 signaling pathway (AID 1159526; calls by dose curve)
[19] = biological target: Vitamin D3 receptor (Homo sapiens) (UniProt P11473); assay: qHTS assay to identify small molecule antagonists of the vitamin D receptor (VDR) signaling pathway (AID 743223; active = well fitted inhibition curve with a large enough effect in the signal ratio in the repeat runs, not every such curve was filed as active; the % refers to the signal ratio)
Procedure, shortened: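 Cells carrying a VDR-driven beta-lactamase reporter (VDR-bla) were co-treated with compound and 3 nM final 1alpha,25-dihydroxyvitamin D3 for 16 h at 37C; reporter activity was measured as FRET substrate fluorescence after 2 h at room temperature.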

Sequence of Peroxisome proliferator-activated receptor delta (Homo sapiens) (Q03181 whole entry, looked up): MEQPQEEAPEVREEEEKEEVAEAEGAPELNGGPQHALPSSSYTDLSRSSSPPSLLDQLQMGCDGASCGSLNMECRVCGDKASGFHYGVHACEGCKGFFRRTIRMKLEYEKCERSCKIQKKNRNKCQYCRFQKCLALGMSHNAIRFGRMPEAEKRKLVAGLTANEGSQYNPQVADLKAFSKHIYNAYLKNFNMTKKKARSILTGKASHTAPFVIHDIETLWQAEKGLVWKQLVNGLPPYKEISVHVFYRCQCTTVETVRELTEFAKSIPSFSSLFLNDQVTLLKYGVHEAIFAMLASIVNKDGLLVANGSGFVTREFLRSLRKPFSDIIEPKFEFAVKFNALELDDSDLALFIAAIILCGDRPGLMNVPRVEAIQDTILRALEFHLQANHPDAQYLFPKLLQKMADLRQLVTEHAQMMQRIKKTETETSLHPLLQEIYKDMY
Sequence of Bile acid receptor (Homo sapiens) (Q96RI1 whole entry, looked up): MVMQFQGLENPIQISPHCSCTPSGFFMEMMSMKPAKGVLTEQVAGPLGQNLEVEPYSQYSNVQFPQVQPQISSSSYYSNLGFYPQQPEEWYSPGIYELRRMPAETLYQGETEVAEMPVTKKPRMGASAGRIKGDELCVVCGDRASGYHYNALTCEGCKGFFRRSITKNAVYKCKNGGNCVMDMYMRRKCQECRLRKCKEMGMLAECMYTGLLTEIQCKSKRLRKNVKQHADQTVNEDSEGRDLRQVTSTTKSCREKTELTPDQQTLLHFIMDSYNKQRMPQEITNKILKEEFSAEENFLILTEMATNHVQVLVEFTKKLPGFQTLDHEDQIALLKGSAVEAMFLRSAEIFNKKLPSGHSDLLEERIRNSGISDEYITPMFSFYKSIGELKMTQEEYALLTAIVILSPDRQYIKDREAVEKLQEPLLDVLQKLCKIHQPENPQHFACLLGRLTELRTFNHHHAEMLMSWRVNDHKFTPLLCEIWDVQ
Sequence of Vitamin D3 receptor (Homo sapiens) (P11473 whole entry, looked up): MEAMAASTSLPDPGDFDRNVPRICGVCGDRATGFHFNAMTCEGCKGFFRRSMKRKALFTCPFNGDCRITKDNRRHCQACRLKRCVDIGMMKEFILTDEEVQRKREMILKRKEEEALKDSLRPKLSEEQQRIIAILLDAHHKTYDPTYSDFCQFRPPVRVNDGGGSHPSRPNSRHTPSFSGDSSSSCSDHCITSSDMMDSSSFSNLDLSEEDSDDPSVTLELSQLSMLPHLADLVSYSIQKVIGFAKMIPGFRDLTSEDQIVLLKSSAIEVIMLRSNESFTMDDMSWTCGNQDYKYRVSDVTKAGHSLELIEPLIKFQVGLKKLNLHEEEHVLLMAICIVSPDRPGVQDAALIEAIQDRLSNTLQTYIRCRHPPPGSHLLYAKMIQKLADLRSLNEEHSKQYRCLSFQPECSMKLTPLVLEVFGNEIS
Sequence of Retinoic acid receptor RXR-alpha (Homo sapiens) (P19793 whole entry, looked up): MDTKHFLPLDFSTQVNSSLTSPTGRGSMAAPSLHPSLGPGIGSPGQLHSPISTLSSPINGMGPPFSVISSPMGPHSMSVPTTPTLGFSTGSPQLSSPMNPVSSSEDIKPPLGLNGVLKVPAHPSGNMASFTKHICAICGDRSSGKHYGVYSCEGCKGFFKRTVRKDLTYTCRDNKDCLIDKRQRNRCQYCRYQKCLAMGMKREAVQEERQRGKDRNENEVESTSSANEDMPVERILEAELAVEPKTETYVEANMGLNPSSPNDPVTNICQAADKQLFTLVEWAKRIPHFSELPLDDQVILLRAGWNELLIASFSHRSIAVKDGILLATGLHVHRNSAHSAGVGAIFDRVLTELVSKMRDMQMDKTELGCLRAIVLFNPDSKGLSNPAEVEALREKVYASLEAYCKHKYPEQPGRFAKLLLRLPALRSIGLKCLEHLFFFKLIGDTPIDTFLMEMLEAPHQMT

For `O=C(O)Cc1cc(I)c(Oc2ccc(O)c(I)c2)c(I)c1`, the Potency [1] was “inactive”, the Potency [2] was “inactive” and the Potency [3] was 54.9 µM (active). The Potency [4] was “inactive”, the outcome [5] was “inactive” and the Potency [6] was “inactive”. For the same compound, the Potency [7] was “inactive” and the Potency [8] was “inactive”.
For `CCCCCCCCCCCCCCCBr`, the Potency [1] was “inactive”, the outcome [9] was “inactive” and the Potency [2] was “inactive”. The outcome [10] was “inactive”, the outcome [11] was “inactive” and the Potency [12] was “inactive”. The outcome [13] was “inactive”, the Potency [3] was “inactive” and the outcome [14] was “inactive”. The Potency [15] was “inactive”, the Potency [16] was “inactive” and the Potency [4] was “inactive”. The outcome [5] was “inactive”, the Potency [6] was “inactive” and the Potency [7] was “inactive”. The Potency [8] was “inactive” and the Potency [17] was “inactive”.
For `NC1CCN(c2nc3c(cc2F)c(=O)c(C(=O)O)cn3-c2ccc(F)cc2F)C1` (configuration not stated), the Potency [1] was “inactive”, the Potency [2] was “inactive” and the Potency [12] was “inactive”. The Potency [3] was “inactive”, the Potency [15] was “inactive” and the Potency [16] was “inactive”. For the same compound, the Potency [4] was “inactive”, the outcome [5] was “inactive” and the Potency [6] was “inactive”. The Potency [7] was “inactive”, the Potency [8] was “inactive” and the Potency [18] was “inactive”.
For `CC[C@H](C)[C@@H](C(=O)O)n1sc2ccccc2c1=O`, the Potency [1] was “inactive”, the outcome [9] was “inactive” and the Potency [2] was “inactive”. The outcome [10] was “inactive”, the outcome [11] was “inactive” and the outcome [13] was “inactive”. The Potency [3] was “inactive”, the outcome [14] was “inactive” and the Potency [15] was “inactive”. The Potency [16] was “inactive”, the Potency [4] was “inactive” and the outcome [5] was “inactive”. The Potency [6] was “inactive”, the Potency [7] was “inactive” and the Potency [8] was “inactive”. The Potency [18] was “inactive”.
For `C[C@@H](C1=C(CCN(C)C)Cc2ccccc21)c1ccccn1`, the Potency [1] was “inactive”, the outcome [9] was “inactive” and the Potency [2] was “inactive”. For the same compound, the outcome [11] was “inactive”, the outcome [13] was “inactive” and the Potency [3] was “inactive”. For the same compound, the Potency [19] was “inactive”, the Potency [15] was “inactive” and the Potency [4] was “inactive”. For the same compound, the outcome [5] was “inactive”, the Potency [6] was “inactive” and the Potency [7] was “inactive”. For the same compound, the Potency [8] was “inactive” and the Potency [17] was “inactive”.
In the case of `CC(=O)OCCc1ccccc1`, the Potency [1] is reported as “inactive”, the outcome [9] is reported as “inactive” and the Potency [2] is reported as “inactive”. For the same compound, the Potency [12] was “inactive”, the Potency [3] was “inactive” and the outcome [14] was “inactive”. For the same compound, the Potency [15] was “inactive”, the Potency [4] was “inactive” and the outcome [5] was “inactive”. For the same compound, the Potency [6] was “inactive”, the Potency [7] was “inactive” and the Potency [8] was “inactive”. The Potency [18] was “inactive”.
For `CCCC(=O)OCC`, the Potency [1] was “inactive”, the outcome [9] was “inactive” and the Potency [2] was “inactive”. For the same compound, the outcome [10] was “inactive”, the Potency [12] was “inactive” and the Potency [3] was “inactive”. For the same compound, the outcome [14] was “inactive”, the Potency [19] was “inactive” and the Potency [16] was “inactive”. For the same compound, the Potency [4] was “inactive”, the outcome [5] was “inactive” and the Potency [6] was “inactive”. The Potency [7] was “inactive”, the Potency [8] was “inactive” and the Potency [18] was “inactive”.
With `Nc1cnn([C@@H]2O[C@H](CO)[C@@H](O)[C@H]2O)c(=O)n1` the Potency [1] was “inactive”, the outcome [9] was “inactive” and the outcome [10] was “inactive”. For the same compound, the outcome [13] was “inactive”, the Potency [3] was “inactive” and the Potency [19] was “inactive”. The Potency [15] was “inactive”, the Potency [16] was “inactive” and the Potency [4] was “inactive”. For the same compound, the outcome [5] was “inactive”, the Potency [6] was “inactive” and the Potency [7] was 21.7 µM (active). The Potency [8] was “inactive” and the Potency [18] was “inactive”.
In the case of `O=[N+]([O-])c1cccc(Cl)c1Cl`, the Potency [1] is reported as “inactive”, the outcome [9] is reported as “inactive” and the Potency [2] is reported as “inactive”. For the same compound, the outcome [10] was “inactive”, the outcome [11] was “inactive” and the Potency [12] was “inactive”. The outcome [13] was “inactive”, the Potency [3] was “inactive” and the outcome [14] was “inactive”. The Potency [15] was “inactive”, the Potency [16] was “inactive” and the Potency [4] was “inactive”. The outcome [5] was “inactive”, the Potency [6] was “inactive” and the Potency [7] was “inactive”. For the same compound, the Potency [8] was “inactive” and the Potency [18] was “inactive”.
With `O=C1c2cccc(O)c2C(=O)c2c(O)cc(CO)cc21` the Potency [1] was “inactive”, the Potency [2] was “inactive” and the outcome [11] was “inactive”. The Potency [12] was “inactive”, the outcome [13] was “inactive” and the Potency [3] was “inactive”. For the same compound, the outcome [14] was “inactive”, the Potency [19] was “inactive” and the Potency [15] was “inactive”. The Potency [16] was “inactive”, the Potency [4] was “inactive” and the outcome [5] was “inactive”. The Potency [6] was “inactive”, the Potency [7] was “inactive” and the Potency [8] was “inactive”. For the same compound, the Potency [18] was “inactive”.
With `CC(=O)c1ccc2c(c1)[C@H](NC(=O)c1ccc(F)cc1)[C@@H](O)C(C)(C)O2` the Potency [1] was “inactive”, the outcome [9] was “inactive” and the Potency [2] was “inactive”. For the same compound, the outcome [10] was “inactive”, the Potency [12] was “inactive” and the Potency [3] was “inactive”. For the same compound, the outcome [14] was “inactive”, the Potency [15] was “inactive” and the Potency [16] was “inactive”. The Potency [4] was “inactive”, the outcome [5] was “inactive” and the Potency [6] was “inactive”. The Potency [7] was “inactive”, the Potency [8] was “inactive” and the Potency [18] was “inactive”.
